In PubChem BioAssay (EPA / NIEHS):
Records with an inconclusive call do not appear. Calls of active or inactive are those of the source. The calls were made as follows: active = hit-call score of the fitted dose curve at least 0.9, where 1 is the maximum; inconclusive = response in the unintended direction; inactive = score below 0.9.

Target: human Caspase 4 (CASP4), CASP4 (gene 837) (UniProt P49662)
Test: NVS_ENZ_hCASP4: NovaScreen (NVS) Enzymatic Assay for human Caspase 4 (CASP4) (AID 2283143)
Description: NVS_ENZ_hCASP4 is a biochemical, single-readout assay that uses extracted gene-proteins from E. coli in a cell-free assay. Measurements were taken 2 hours after chemical dosing in a 96-well plate.NVS_ENZ_hCASP4 is one of one assay component(s) measured or calculated from the NVS_ENZ_hCASP4 assay. It is designed to make measurements of enzyme activity, a form of enzyme reporter, as detected with fluorescence intensity signals by Fluorescence technology.Data from the assay component NVS_ENZ_hCASP4 was analyzed into 1 assay endpoint. This assay endpoint, NVS_ENZ_hCASP4, was analyzed in the positive analysis fitting direction relative to DMSO as the negative control and baseline of activity. Using a type of enzyme reporter, loss-of-signal activity can be used to understand changes in the enzymatic activity as they relate to the gene CASP4. Furthermore, this assay endpoint can be referred to as a primary readout, because this assay has produced multiple assay endpoints where this one serves a enzymatic activity function. To generalize the intended target to other relatable targets, this assay endpoint is annotated to the protease intended target family, where the subfamily is cysteine protease.
Binding assays used specific radioligands (tritiated, iodinated) with non-radioactive competitive displacement ligands in agonist or antagonist protocols (as indicated) and various reference compounds and inhibitors to titrate specific binding to receptors and transporters. Most enzyme assays (CYPs, kinases, phosphatases, proteases, HDACs) used recombinant protein and specific substrates (fluorescence mostly, some colorimetric and radioactive) and inhibitors, followed by a biochemical separation of substrate and product. All assays for the biochemical HTS were initially run in duplicate at a single concentration (10 uM for CYP450 assays and 25 uM for all others). Assay-chemical combinations meeting a pre-defined threshold (e.g., 30% inhibition and other criteria defined below) were then run in singleton concentration-response format with maximum concentration of 20 uM for CYPs and 50 uM for all others. Each assay was run with positive and negative controls, and concurrent controls on every plate. The follow-up (secondary) screen tested active chemical-pairs in concentration series, as well as a few additional assays not tested in the primary screen, some selected negative inactives, and several cases re-run in the concentration series for confirmatory purposes.

Sequence of human Caspase 4 (CASP4), CASP4 (gene 837) (P49662 whole entry, looked up): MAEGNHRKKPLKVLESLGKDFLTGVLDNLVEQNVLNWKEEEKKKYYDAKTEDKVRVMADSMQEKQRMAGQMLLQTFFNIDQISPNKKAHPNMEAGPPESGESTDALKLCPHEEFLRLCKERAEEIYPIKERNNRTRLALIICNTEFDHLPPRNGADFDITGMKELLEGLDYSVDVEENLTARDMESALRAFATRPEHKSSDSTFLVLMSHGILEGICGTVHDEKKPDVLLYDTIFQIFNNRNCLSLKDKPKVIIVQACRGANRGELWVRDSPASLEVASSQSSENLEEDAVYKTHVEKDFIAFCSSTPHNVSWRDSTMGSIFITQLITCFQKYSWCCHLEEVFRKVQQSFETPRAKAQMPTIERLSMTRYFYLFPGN

**Q.** For `Cc1ccc(C(C)C)c(O)c1`, which outcome is on record?
**A.** Its outcome is “inactive”.

**Q.** Which outcome does the source give for `CC1=C(/C=C/C(C)=C/C=C/C(C)=C/CO)C(C)(C)CCC1` here?
**A.** The outcome was “inactive”.

**Q.** Which outcome does the source give for `Cc1cccc([N+](=O)[O-])c1C` here?
**A.** The outcome was “inactive”.

**Q.** With `COc1ccc(S(=O)(=O)N2C(=O)[C@@](c3ccccc3OC)(N3C[C@H](O)C[C@H]3C(=O)N(C)C)c3cc(Cl)ccc32)c(OC)c1` as the compound, how does the outcome read?
**A.** The outcome was “inactive”.

**Q.** For `CCc1c(C(=O)NN2CCCCC2)nn(-c2ccc(Cl)cc2Cl)c1-c1ccc(Br)cc1`, which outcome is on record?
**A.** Its outcome is “inactive”.

**Q.** For `COc1cc(-c2nc(NC(=O)c3cc4cc(C)cc(C)c4n3CC(=O)O)sc2CCC2CCCCC2)c(OC)cc1Cl`, which AC50 is on record?
**A.** The AC50 was 14.3 µM (active).

**Q.** `CCOc1ccc2c(c1)C(C)=CC(C)(C)N2` was tested. Which AC50 did it give?
**A.** Its AC50 is 15.1 µM (active).

**Q.** `Cc1nc(-c2ccc3c(c2)CCN(CCC2CCC(NC(=O)/C=C/c4ccc(F)cc4)CC2)CC3)no1` (configuration not stated) was tested. Which outcome did it give?
**A.** The outcome was “inactive”.

**Q.** Which outcome does the source give for `O=c1c(O)c(-c2ccc(O)c(O)c2)oc2cc(O)cc(O)c12` here?
**A.** The outcome was “inactive”.

**Q.** For `CCCCc1ccc2c(n1)[C@@H](c1ccc(OC)cc1C[C@H](C)C(=O)O)[C@H](C(=O)O)[C@H]2c1ccc2c(c1)OCO2`, which outcome is on record?
**A.** Its outcome is “inactive”.

**Q.** How did the AC50 turn out when `Nc1ccc2c(c1)C(=O)c1ccccc1C2=O` was run?
**A.** The AC50 was 18.9 µM (active).

**Q.** Which AC50 does the source give for `COc1cc(S(=O)(=O)O)c(C)cc1N=Nc1c(O)ccc2cc(S(=O)(=O)O)ccc12` here?
**A.** Its AC50 is 25 µM (active).
